The record followed here is PubChem BioAssay AID1259343 (VanderVen Lab, College of Veterinary Medicine, Cornell …, 2017).

Out of some 6,200 compounds screened, about 2,900 (47%) were called active. The set was probably picked from earlier hits. Some of the results follow. Unmarked numbers belong to inactive results. Rule as the data show it: active = inhibition above about 50%; inactive = the rest.

A short description of this assay: Mycobacterium tuberculosis growth inhibition, primary screen (AID 1259343). The following applies: inhibition: at 10 µM, active compounds read high; outcome: 10 uM.
What is called inhibition is the drop in the measured response relative to a control, in per cent. As to `O=C(O)C1C2C=CC(C2)C1C(=O)Nc1nc(-c2ccc(Cl)s2)cs1` (stereo not given), the inhibition was 35.5%.

`CC(NC(=O)c1cc2c(s1)-c1ccccc1OC2)c1ccc(Br)cc1` (stereo not given): the inhibition is -1.38%.

With `CC1(c2ccco2)NC(=S)N(c2ccccc2)N1` (stereo not given), the inhibition was 76.4% (active).

On to `O=C(CC1CC2CCC1C2)N1CCN(c2ccccc2O)CC1` (stereo not given), for which the inhibition was 85.9% (active).

With `C#CCCC(C#N)(C#N)c1ncc(-c2ccc(OC)cc2)cn1`, the inhibition is 43%.

As to `O=S(=O)(NC1CCN(C2CC2)CC1)c1cc(Cl)cc(Cl)c1`, the inhibition was 4.16%.

For `Cc1cccc(COc2ccc3c(C4CC4)noc3n2)c1`, the inhibition is 56% (active).

Take `CC(C)c1nnc(NC(=O)c2cccc(I)c2)s1`: the inhibition is 90.6% (active).

Regarding `O=C(CSCCO)Nc1ccc(Cl)c(Br)c1`, the inhibition is 93.2% (active).

For the compound `Brc1ccc(-c2ccc(C=NNC3=NCCCCC3)o2)cc1`, the inhibition is 92.4% (active).

With `COCCCn1c(=S)[nH]c2sc3c(c2c1=O)CCCC3`, the inhibition is 20.5%.

In the case of `CCC(=O)c1ccc(O)c(CC=C(C)C)c1`, the inhibition is 20.6%.

`Clc1ccc(-c2nn3c4cc(N5CCNCC5)ccc4nc3c3ccccc23)cc1`: the inhibition is 92.9% (active).

Take `O=C1NC(=S)C(=Cc2ccc(-c3nc4ccccc4s3)o2)S1`: the inhibition is 77.4% (active).

Turning to `COc1cccc(Oc2ncc(C(N)=O)cc2Cl)c1`, the inhibition is 68.9% (active).

Take `Cc1ccc(S(=O)(=O)N(C)CCOc2ccccc2C)s1`: the inhibition was 55.1% (active).

As for `CCOC(=O)C1=C(C)N=c2s/c(=C/c3cccc([N+](=O)[O-])c3)c(=O)n2C1c1ccccc1F` (stereo not given), the inhibition was -21.3%.

On to `CCc1ccc(CNC(=O)c2ccc(Cl)s2)s1`, for which the inhibition is 45%.

With `COC(=O)CC1CC(=O)C2C(=O)c3c(OC)ccc(Br)c3C2C1` (stereo not given), the inhibition is 28.1%.

Take `Cc1ccc(OCC2CN(C(=O)COc3ccc(F)cc3)CCO2)cc1` (stereo not given): the inhibition was 82.5% (active).

On to `Cc1nc(CNc2ccc3c(c2)CCN3C(=O)OC(C)(C)C)cs1`, for which the inhibition was 29.2%.

For the compound `CC(C)c1ccc2c(c1O)CC[C@H]1C3=C(CC[C@]21C)C(=O)OC3`, the inhibition was 45%.

In the case of `CCN1CCN(C(C)CNc2nc3ccccc3s2)CC1` (stereo not given), the inhibition was -41.8%.

As to `CCc1sc(C(=O)OCC(=O)N(C)CC(=O)Nc2ccc(C)cc2)cc1C`, the inhibition was -39.5%.

Consider `COCC1CCCN(c2nncc(-c3ccc(Cl)cc3)n2)C1` (stereo not given), for which the inhibition is 9.94%.

As to `COc1ccc(CC2CCN(C(=O)Nc3cccc(F)c3)CC2)cc1`, the inhibition is 74.8% (active).

Consider `Fc1ccccc1CN1CCCC2(CCN(C3CCN(CCc4ccccc4)CC3)C2)C1` (stereo not given), for which the inhibition was 13.5%.

`O=C(NCCCCCC(=O)N1CCC(c2ccccc2)CC1)OCc1ccccc1`: the inhibition is 70.8% (active).

`CCOc1ccc2ccccc2c1C(=O)Nc1cc(C)nn1-c1nc(CC)cc(=O)[nH]1`: the inhibition was 101% (active).

In the case of `N#Cc1ccc(NCCc2cccc(F)c2)cn1`, the inhibition is 36.5%.

As to `OC(c1ccccc1)C1CCN(c2cncc(Cl)n2)CC1` (stereo not given), the inhibition was 44.6%.

On to `Cc1nc(-c2ccc(Cl)cc2)nc(N2CCNCC2)c1Cc1ccccc1`, for which the inhibition was 97.6% (active).

Take `CCCCNC(=O)c1cc2sc3ccccc3c2s1`: the inhibition was 101% (active).

As for `N#Cc1cccc(CN2CCN3C(C(=O)Nc4ccc(-n5cccn5)cc4)=COC3=NC2=O)c1`, the inhibition was 85.8% (active).

As to `CN(C1CCCCC1)S(=O)(=O)c1ccc2ccccc2c1`, the inhibition was 38.7%.

For the compound `Cc1nc(NC(=O)CNC(=O)Cc2cccc(F)c2)sc1SCC#N`, the inhibition is 81.8% (active).

As for `COc1cccc(-n2nnc3c(SCc4cccnc4)ncnc32)c1`, the inhibition was 74.8% (active).

For the compound `Cc1cc(NC(=O)c2cc(Cl)ccc2Cl)n(-c2nc3c(c(=O)[nH]2)CCC3)n1`, the inhibition was 37.1%.

Turning to `CO[C@H]1C=CO[C@@]2(C)Oc3c(C)c(O)c4c(O)c(c5c(nc6cc(C)ccn65)c4c3C2=O)NC(=O)C(C)=CC=C[C@H](C)[C@H](O)[C@@H](C)[C@@H](O)[C@@H](C)[C@H](OC(C)=O)[C@@H]1C`, the inhibition is 98.5% (active).

For `Cc1ccc(CCC2CCN(C(=O)Nc3cccnc3)CC2)cc1`, the inhibition was 90.4% (active).

As to `CCOc1ccc(OCCCOc2ccc(Cl)c(C)c2)cc1`, the inhibition is 44.9%.

`CCOC(=O)C1CSC(Cc2ccc(OCc3ccc([N+](=O)[O-])cc3)cc2)N1` (stereo not given): the inhibition is 66% (active).

As for `CCc1c(C)nc(-c2ccc(C(F)(F)F)cc2)nc1N1CCNCC1`, the inhibition is 61.7% (active).

Turning to `CC(C)C(NC(=O)C1=Cc2ccccc2OC1)c1cccs1` (stereo not given), the inhibition is 5.93%.

For the compound `O=C(NNC(=O)c1cc2cc(Cl)ccc2o1)c1cnccn1`, the inhibition was 101% (active).

Turning to `Cc1nnc(Sc2cc(=O)oc3ccccc23)s1`, the inhibition is 99.2% (active).

Regarding `CC(C)c1cccc(Nc2nnc(C(O)c3ccccc3)s2)c1` (stereo not given), the inhibition is 68.4% (active).

In the case of `N#Cc1ccc(CN2CC=C(c3ccc(O)cc3)CC2)c(F)c1`, the inhibition was -43%.

Consider `COc1cccc(CN(C)C(=O)c2cc3ccccc3o2)c1OC`, for which the inhibition is 39.1%.

As for `CC(C)c1ccc(NC(=O)C2CCS(=O)(=O)C2)cc1` (stereo not given), the inhibition is 75.6% (active).

Consider `COCCNCc1c(-c2ccccc2)noc1N(C)C1CCCCC1`, for which the inhibition was 82.5% (active).

In the case of `O=S(=O)(Nc1nc2ccccc2nc1OCC(F)(F)F)c1cccs1`, the inhibition is 71.9% (active).

Consider `COC(=O)c1cccc(NC(=O)N2CCN(CCCOC(c3ccc(Cl)cc3)c3ccc(Cl)cc3)CC2)c1`, for which the inhibition is 13.4%.

Regarding `COc1cccc(C2CC2C(=O)Nc2cnc(C3CC3)nc2)c1` (stereo not given), the inhibition was 37.3%.

For the compound `Cc1nc(CSc2ccc(C(=O)NNC(=O)c3ccc4c(c3)OCCO4)cc2)cs1`, the inhibition was 95.3% (active).

Regarding `CCCCn1c(=O)[nH]c(=O)c2c1nc(COC(=O)C1CC1)n2C`, the inhibition is 12.4%.

On to `CC(C)NC(=O)Nc1cccc(C(=O)Nc2ccc(C(C)C)cc2)c1`, for which the inhibition is 35.6%.

`Clc1ccc(CSc2nnc(-c3ccco3)o2)cc1Cl`: the inhibition was 88% (active).

As to `c1ccc(Cc2nnc(SCc3cccc4ccccc34)o2)cc1`, the inhibition is 4.35%.

For the compound `Cc1c(C(=O)OCC(C)C)[nH]c2c1C(=O)CCC2`, the inhibition is 60.5% (active).

Turning to `CC1CCN(c2nnc(C(=O)Nc3ccccc3)c3ccccc23)CC1`, the inhibition was 24.6%.

On to `Cc1cccc(Nc2ccc(NCCNS(=O)(=O)c3ccc(F)cc3)nn2)n1`, for which the inhibition was 30.2%.

As for `OCC(O)Cn1c2ccc(Br)cc2c2cc(Br)cc(Br)c21` (stereo not given), the inhibition was 17.8%.

`O=[N+]([O-])c1ccc(NN=CC2CCCCC2)cc1`: the inhibition was 97.8% (active).

For `COc1ccccc1C=NNC(=O)c1cc(C23CC4CC(CC(C4)C2)C3)[nH]n1`, the inhibition was 99.6% (active).

Consider `O=C(CSC(F)(F)F)NCC1CCC1`, for which the inhibition was -78.2%.

Take `CCCc1cc(=O)[nH]c(-n2nc(C)cc2NC(=O)c2cccc(OC)c2)n1`: the inhibition is 99.8% (active).

`COc1ccc(OCCCOc2ccc(Cl)cc2Cl)cc1`: the inhibition was 27.8%.

For `Cc1cc(C=Cc2ccc3cc(N(C)C)ccc3[n+]2C)c(C)n1-c1ccccc1`, the inhibition entry was “inactive”.

For the compound `CC(C)N1C(=O)C(=Cc2ccc(O)cc2)SC1=S`, the inhibition was 36.9%.
